Screening results (PubChem BioAssay)
Rows were chosen to be rich in hits. Some 19% of all compounds tested hit in one or more screens of this group.
IL-1B inflam inh – qHTS for Inhibitors of Inflammasome Signaling: IL-1-beta AlphaLISA Primary Screen | THP-1 LPS/ATP IL-1B secretion, AlphaLISA, 16 h; active compounds read low | activity change, % at 57.5 µM | 4.7% of 360,000 active | AID 743279, 2014; in the data active = activity change below about -50%; inconclusive = mostly about -30% to -49%
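Secreted IL-1B measured by AlphaLISA bead assay after 16 h compound exposure of THP-1 cells; compounds (final up to 57.5 uM) added 1 h before LPS (250 ng/mL) and ATP (1.25 mM) stimulation; lower signal means less secretion.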
DT40 TDP1 CPT – qHTS for Inhibitors of human tyrosyl-DNA phosphodiesterase 1 (TDP1): qHTS in cells in presence of CPT | chicken DT40 Tdp1-/-;hTDP1 cells + 20 nM CPT, ATP luminescence, 48 h | Potency, µM (series often up to 46.2 µM), for the others: top-dose activity change, negative = growth inhibition, most hits filed as inhibitors | 12% of 420,000 active; note: potency is the fitted concentration of half-maximal effect; nearly all actives have a fitted effect of over 55% in size
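Chicken DT40 Tdp1-/- cells stably complemented with human TDP1 were seeded at 400 cells/well in medium containing 20 nM camptothecin, exposed to pin-transferred compounds, and grown at 37 °C for at least 48 hr. Viability was read as ATP luminescence.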
HT1080NT lethal – qHTS for induction of synthetic lethality in tumor cells producing 2HG: qHTS for the HT-1080-NT fibrosarcoma cell line; HT-1080-NT fibrosarcoma viability, CellTiter-Glo ATP luminescence, 48 h; 1.6% of 360,000 active; Potency, µM (titrated, usually from 46.1 µM), without a hit: at the highest dose activity, negative = less viability, actives largely listed as cytotoxic;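 note: NT is the 2HG producing partner of a matched IDH1 knockdown line; potency is the fitted concentration of half-maximal effect; 0% = DMSO-treated cells and -100% = media-only wells without cells; nearly all actives have a fitted effect of over 55% in size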
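Toxicity toward the 2HG-producing NT line was scored as %Activity, normalised to DMSO and no-cell wells, from CellTiter-Glo luminescence after 48 hours' treatment.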
TDP1 cell noCPT – qHTS for Inhibitors of human tyrosyl-DNA phosphodiesterase 1 (TDP1): qHTS in cells in absence of CPT; DT40 Tdp1-/- hTDP1 cells, no CPT, ATP luminescence, 48 h; 15% of 420,000 active; AID 686978, 2013; Potency, µM (titrated, usually from 46.2 µM), without a hit: at the top dose activity change, negative = growth inhibition, usual class: inhibitors; note: potency is the fitted concentration of half-maximal effect; nearly all actives have a fitted effect of over 55% in size
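Stably hTDP1-transfected Tdp1-null chicken DT40 cells were treated with library compounds minus camptothecin and grown for at least 48 hr at 37 °C, after which cellular ATP was quantified by luminescence.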
HT1080 IDH1KD tx – qHTS for induction of synthetic lethality in tumor cells producing 2HG: qHTS for the HT-1080-IDH1KD cell line; AID 686971, 2013; HT-1080 IDH1 knockdown viability, ATP luminescence, 48 h; Potency, µM (highest dose often 46.1 µM), for inactives: top-dose activity, negative = toxicity, most hits filed as cytotoxic; 2% of 360,000 active;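 note: potency is the fitted concentration of half-maximal effect; 0% = DMSO wells and -100% = cell-free medium wells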
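Cytotoxicity counter-line: IDH1KD HT-1080, 48 h, CellTiter-Glo. Curves classed by r2, magnitude and activity.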
* = called active by the depositor; [ ] = dose if it differs, or a comment. Unless noted, calls come from the whole dose curve; as a rule, active = well fitted curve in the direction sought with a large enough effect; inconclusive = small, poorly fitted or top-dose-only effect, or another doubt; inactive = no such curve, though single readings can be large; an effect the other way counts as inactive or inconclusive. Unless noted, % is set by controls: 0 for no effect and ±100 for the full control effect.

Screening CN(C(=O)c1ccc2c(Cl)c3c(nc2c1)CCC3)c1ccccc1 returned IL-1B inflam inh -5, DT40 TDP1 CPT inconclusive, HT1080NT lethal 9%, TDP1 cell noCPT inconclusive and HT1080 IDH1KD tx 4%.
For COc1cc(NS(=O)(=O)c2ccc(C)c(C)c2)c(OC)cc1Cl the results were IL-1B inflam inh 8, DT40 TDP1 CPT 18µM*, HT1080NT lethal -11%, TDP1 cell noCPT inconclusive and HT1080 IDH1KD tx -17%.
For CNC(=O)C1CCC(Cn2c(=O)c3sccc3n(CC(=O)Nc3ccccc3)c2=O)CC1 (centres undefined) the results were DT40 TDP1 CPT 1% and TDP1 cell noCPT -23%.
CCSc1nnc(SCC(=O)c2c(N)n(C)c(=O)n(C)c2=O)s1 was read as IL-1B inflam inh 35, DT40 TDP1 CPT inconclusive, HT1080NT lethal 8%, TDP1 cell noCPT 23µM* and HT1080 IDH1KD tx -6%.
`CCN1C/C(=C/c2cccc([N+](=O)[O-])c2)C(=O)/C(=C/c2cccc([N+](=O)[O-])c2)C1` gave IL-1B inflam inh -106*, DT40 TDP1 CPT 0.58µM*, HT1080NT lethal 4.1µM*, TDP1 cell noCPT 0.73µM* and HT1080 IDH1KD tx 3.3µM*.
For COC(=O)CSc1nnc(-c2ccc(S(=O)(=O)N3CCCC3)cc2)o1 the results were IL-1B inflam inh -52*, DT40 TDP1 CPT 14%, HT1080NT lethal 11%, TDP1 cell noCPT -11% and HT1080 IDH1KD tx 7%.
`c1ccc2c(c1)CCCN2Cc1nnnn1C1CCCC1` gave IL-1B inflam inh -3, DT40 TDP1 CPT 0%, HT1080NT lethal -4%, TDP1 cell noCPT -18% and HT1080 IDH1KD tx 12%.
Screening CC(=O)N1CCN(C(=O)c2ccc(-n3c(C)ccc3C)cc2)CC1 returned IL-1B inflam inh -66*, DT40 TDP1 CPT inconclusive, HT1080NT lethal -4%, TDP1 cell noCPT -66% and HT1080 IDH1KD tx -6%.
`Cc1cc(Nc2nc3ccccc3nc2Cl)n(-c2ccc([N+](=O)[O-])cc2)n1` gave IL-1B inflam inh -87*, DT40 TDP1 CPT 18µM*, HT1080NT lethal inconclusive, TDP1 cell noCPT 13µM* and HT1080 IDH1KD tx -5%[9.24 µM].
O=C(c1ccco1)N1CCN(C(c2ccccc2Cl)c2nnnn2Cc2cccs2)CC1 (centres undefined) was read as IL-1B inflam inh -3, DT40 TDP1 CPT inconclusive, HT1080NT lethal -13%, TDP1 cell noCPT 26µM* and HT1080 IDH1KD tx -28%.
CN(C(=O)COC(=O)c1c2c(nc3ccccc13)CCCC2)c1c(N)n(Cc2ccccc2)c(=O)[nH]c1=O was read as IL-1B inflam inh -54*, DT40 TDP1 CPT -5%, HT1080NT lethal -29%, TDP1 cell noCPT -16% and HT1080 IDH1KD tx -21%.
For Cc1ccc(C)n1N1C(=O)/C(=C\c2ccc(Cl)cc2)SC1=S the results were IL-1B inflam inh -91*, DT40 TDP1 CPT inconclusive, HT1080NT lethal -1%, TDP1 cell noCPT inconclusive and HT1080 IDH1KD tx -23%.
O=C1/C(=C\c2ccc(O)cc2)SC(=S)N1Cc1ccccc1 was read as IL-1B inflam inh -96*, DT40 TDP1 CPT inconclusive, HT1080NT lethal inconclusive, TDP1 cell noCPT inconclusive and HT1080 IDH1KD tx 23µM*.
`CCc1cc2c(C)ccc(C)c2nc1SCC(=O)Nc1c[nH]c(=O)[nH]c1=O` gave IL-1B inflam inh 71, DT40 TDP1 CPT inconclusive, HT1080NT lethal -2%, TDP1 cell noCPT 12µM* and HT1080 IDH1KD tx -12%.
Screening COc1cc(C(=O)NC2(C(F)(F)F)NC(=O)N(CCCc3ccccc3)C2=O)cc(OC)c1OC (centres undefined) returned IL-1B inflam inh -6, DT40 TDP1 CPT inconclusive, HT1080NT lethal -27%, TDP1 cell noCPT inconclusive and HT1080 IDH1KD tx -23%.
`N#Cc1ccccc1NC(=O)CSC1=Nc2ccccc2C2CC=NN12` (centres undefined) gave IL-1B inflam inh 25, DT40 TDP1 CPT 15µM*, HT1080NT lethal -15%, TDP1 cell noCPT 23µM* and HT1080 IDH1KD tx -12%.
Cc1ccc(-n2cc(-c3ccccc3)nc2S(=O)(=O)CC(=O)Nc2ccc(F)cc2)cc1 was read as DT40 TDP1 CPT 23µM* and TDP1 cell noCPT inconclusive.
Screening CC(O)(c1cccc(F)c1)c1nc(-c2csc3ccccc23)cs1 (centres undefined) returned IL-1B inflam inh 34, DT40 TDP1 CPT inconclusive, HT1080NT lethal inconclusive, TDP1 cell noCPT inconclusive and HT1080 IDH1KD tx inconclusive.
OC[C@H]1O[C@@H]2O[C@H]3[C@H](O)[C@@H](O)[C@@H](O[C@H]4[C@H](O)[C@@H](O)[C@@H](O[C@H]5[C@H](O)[C@@H](O)[C@@H](O[C@H]6[C@H](O)[C@@H](O)[C@@H](O[C@H]7[C@H](O)[C@@H](O)[C@@H](O[C@H]8[C@H](O)[C@@H](O)[C@@H](O[C@H]1[C@H](O)[C@H]2O)O[C@@H]8CO)O[C@@H]7CO)O[C@@H]6CO)O[C@@H]5CO)O[C@@H]4CO)O[C@@H]3CO was read as DT40 TDP1 CPT 4% and TDP1 cell noCPT -2%.
CN(Cc1ccco1)C(=O)c1cc2c(s1)-c1ccc(Cl)cc1S(=O)(=O)C2 was read as IL-1B inflam inh -4, DT40 TDP1 CPT inconclusive, HT1080NT lethal 5%, TDP1 cell noCPT inconclusive and HT1080 IDH1KD tx -2%.
COc1ccc(-c2cn3nc(N4CCC(C(=O)Nc5cccc(Cl)c5)CC4)sc3n2)cc1 was read as DT40 TDP1 CPT -28% and TDP1 cell noCPT inconclusive.
For CCC(C)NC(=O)Cn1c(=O)n(CC2CCC(C(=O)NC)CC2)c(=O)c2sccc21 (centres undefined) the results were DT40 TDP1 CPT 0% and TDP1 cell noCPT -10%.
COCCCn1c(SCC(=O)Nc2cccc(C(=O)OC)c2)nnc1-c1ccncc1 was read as IL-1B inflam inh 0, DT40 TDP1 CPT 2%, HT1080NT lethal 0%, TDP1 cell noCPT 0% and HT1080 IDH1KD tx 2%.
For CCOC(=O)c1c(Oc2ccc(OC)cc2)nnc(-c2ccccc2)c1-c1ccccc1 the results were DT40 TDP1 CPT 16µM* and TDP1 cell noCPT inconclusive.
Screening Cc1nc(N2CCN(c3ccccn3)CC2)c2c(C)c(C(=O)N3CCN(c4ccccc4F)CC3)sc2n1 returned IL-1B inflam inh inconclusive, DT40 TDP1 CPT inconclusive, HT1080NT lethal -25%, TDP1 cell noCPT 21µM* and HT1080 IDH1KD tx -4%.
`O=C(Cc1ccc2c(c1)OCO2)N1CCOc2ccc(CN3CCOCC3)cc2C1` gave DT40 TDP1 CPT 2%[9.04 µM] and TDP1 cell noCPT -17%.
O=C1N/C(=N/c2ccccn2)SC1Cc1ccccc1 (centres undefined) was read as IL-1B inflam inh 34, DT40 TDP1 CPT inconclusive, HT1080NT lethal inconclusive, TDP1 cell noCPT inconclusive and HT1080 IDH1KD tx 10µM*.
`Cc1ccc(SCC(=O)c2c(C)nc3ccccn23)cc1` gave IL-1B inflam inh inconclusive, DT40 TDP1 CPT 21µM*, HT1080NT lethal inconclusive, TDP1 cell noCPT 10µM* and HT1080 IDH1KD tx -23%.
CCc1ccc(NC(=O)Cn2ccn(-c3ccc(OC)cc3)c(=O)c2=O)cc1 was read as DT40 TDP1 CPT -15% and TDP1 cell noCPT -3%.
